Experimental data reported in PubChem BioAssay (NCATS).
Inconclusive results are not listed. Activity calls are given as the source filed them. Calls follow the shape of the dose curve; as a rule, active = well fitted inhibition curve with a large enough effect; inconclusive = small, poorly fitted or top-dose-only effect; inactive = flat fitted curve, though single readings scatter.

These molecules were tested against Ubiquitin carboxyl-terminal hydrolase 1 (Homo sapiens) (UniProt O94782) (assay: Inhibitors of USP1/UAF1: Pilot qHTS (AID 504865; also: nearly all actives have a fitted effect of over 35% in size;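 as to activity change, negative = inhibition: rhodamine fluorescence freed from ubiquitin-rhodamine substrate followed over time; top concentration of the series differs between compounds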)). Conditions: purified USP1/UAF1, Ub-rhodamine cleavage fluorescence; series mostly up to 114 µM; activity change, negative = inhibition: at the top concentration.
In short: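 USP1/UAF1 complex (1nM) preincubated with compound 15 min at room temperature, then Ub-Rho substrate (150nM final) added. Fluorescence read kinetically at 480/540 nm, 6 reads every 60 seconds. Buffer: 50mM HEPES pH 7.8, 0.5mM EDTA, 0.1 mg/ml BSA, 1mM TCEP, 0.01% Tween-20.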
% is scaled to controls: 0 for no effect and ±100 for the full control effect; potency is read from the fitted curve at half-maximal effect.

Ubiquitin carboxyl-terminal hydrolase 1 (Homo sapiens), sequence (O94782 whole entry, looked up): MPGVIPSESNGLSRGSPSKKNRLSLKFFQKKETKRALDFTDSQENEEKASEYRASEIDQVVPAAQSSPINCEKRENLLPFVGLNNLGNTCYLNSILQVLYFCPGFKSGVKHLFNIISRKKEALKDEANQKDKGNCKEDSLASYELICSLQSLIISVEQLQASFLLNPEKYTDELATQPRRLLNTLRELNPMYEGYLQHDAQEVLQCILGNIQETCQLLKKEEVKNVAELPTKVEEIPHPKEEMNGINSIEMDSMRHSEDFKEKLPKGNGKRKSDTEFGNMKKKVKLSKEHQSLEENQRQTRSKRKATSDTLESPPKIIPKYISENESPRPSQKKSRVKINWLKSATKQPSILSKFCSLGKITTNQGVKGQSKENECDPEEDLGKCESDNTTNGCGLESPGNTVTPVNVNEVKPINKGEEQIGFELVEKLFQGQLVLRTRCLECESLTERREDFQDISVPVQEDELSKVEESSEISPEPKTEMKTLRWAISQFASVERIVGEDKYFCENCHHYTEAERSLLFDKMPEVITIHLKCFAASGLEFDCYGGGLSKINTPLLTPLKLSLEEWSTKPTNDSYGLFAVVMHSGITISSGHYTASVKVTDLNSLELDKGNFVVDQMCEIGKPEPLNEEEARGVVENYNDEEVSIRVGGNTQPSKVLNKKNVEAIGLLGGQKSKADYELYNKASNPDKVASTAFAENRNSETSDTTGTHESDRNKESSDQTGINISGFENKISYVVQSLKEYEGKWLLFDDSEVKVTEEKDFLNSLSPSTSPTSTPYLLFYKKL

For `CCN(CC)C(=S)S`, which “activity change, negative = inhibition” value is on record?
Its value is -3.68% (inactive).

Which “activity change, negative = inhibition” value does the source give for `C[Se]CC[C@H](N)C(=O)O` here?
Its value is -5.97% (inactive).

`NCC[C@H](O)C(=O)N[C@@H]1C[C@H](N)[C@@H](O[C@H]2O[C@H](CN)CC[C@H]2N)[C@H](O)[C@H]1O[C@H]1O[C@H](CO)[C@@H](O)[C@H](N)[C@H]1O` was tested. Which “activity change, negative = inhibition” value did it give?
The value was -0.311% (inactive).

For `CN1C(=O)C[C@@H](C(=O)N[C@@H](Cc2cnc[nH]2)C(=O)N2CCC[C@H]2C(N)=O)NC1=O`, which “activity change, negative = inhibition” value is on record?
The value was -3.31% (inactive).

How did the “activity change, negative = inhibition” value turn out when `CC(CNC(=O)c1cccnc1)NC(=O)c1cccnc1` (centres undefined) was run?
Its value is -10.2% (inactive).

For `CC(C)[C@@H](N)C(=O)O`, which “activity change, negative = inhibition” value is on record?
The value was 3.81% (inactive).

Which Potency does the source give for `CCCCCc1ccc(C)cc1O` here?
The Potency was 35.5 µM (active).

`O=P(O)(O)OP(=O)(O)OP(=O)(O)O` was tested. Which “activity change, negative = inhibition” value did it give?
The value was -14.1% (inactive).

For `Cn1c(O)c(N=NC(N)=S)c2ccccc21`, which “activity change, negative = inhibition” value is on record?
The value was -14.5% (inactive).
